Epigenetic derep – Quantitative High-Throughput Screen for Regulators of Epigenetic Control. AID 1865, 2009. murine LDR cells, GFP reporter derepression, 30 h. Potency, µM (top dose mostly 53.9 µM), inactives show at the top dose GFP activation, hits mostly activators. hit rate 0.2% among 280,000; further: % of control where 0% means no effect; nearly all actives have a fitted effect of over 60% in size
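Derepression of a silenced CMV-GFP reporter in murine LDR cells is scored by enumerating GFP-positive cells with a laser-scanning microplate cytometer after 30 hours of treatment at 37 C.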
RORg inh – qHTS for inhibitors of ROR gamma transcriptional activity; Potency, µM (titrated, usually from 53.6 µM), for the others: at the highest dose activity change, negative = inhibition, most hits filed as inhibitors; hit rate 5.4% among 310,000; Nuclear receptor ROR-gamma (Mus musculus), P51450; Drosophila S2 Gal4-RORgamma UAS-luciferase reporter, 20 h; further: on the % scale 0 is the no-effect control and ±100 the full control effect; nearly all actives have a fitted effect of over 60% in size
Target sequence (P51450 whole entry, looked up, the tested form may be a part): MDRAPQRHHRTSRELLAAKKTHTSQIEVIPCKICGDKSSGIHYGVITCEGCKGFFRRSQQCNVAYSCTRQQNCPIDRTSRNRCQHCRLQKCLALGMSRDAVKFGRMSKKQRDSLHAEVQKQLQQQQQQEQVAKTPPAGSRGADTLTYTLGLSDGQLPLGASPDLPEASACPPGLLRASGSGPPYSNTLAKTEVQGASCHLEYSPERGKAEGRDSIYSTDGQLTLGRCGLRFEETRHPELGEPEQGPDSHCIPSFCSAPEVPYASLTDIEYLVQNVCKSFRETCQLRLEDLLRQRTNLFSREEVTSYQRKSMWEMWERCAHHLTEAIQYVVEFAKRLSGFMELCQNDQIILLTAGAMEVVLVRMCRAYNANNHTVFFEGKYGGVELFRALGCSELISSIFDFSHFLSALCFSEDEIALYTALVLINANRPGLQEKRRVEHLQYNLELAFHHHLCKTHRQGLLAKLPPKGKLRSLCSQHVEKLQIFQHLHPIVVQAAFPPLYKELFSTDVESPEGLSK
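Read-out: Photinus luciferase luminescence; inhibitors lower reporter signal. Insect Schneider cells with Gal4-ROR gamma fusion under metallothionein promoter, UAS reporter; 700 uM final copper sulfate induction, 20 hr, ambient temperature.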
VP16 counter – VP16 counterscreen qHTS for inhibitors of ROR gamma transcriptional activity; AID 2546, 2010; Potency, µM (top dose mostly 53.6 µM), for inactives: top-dose activity, negative = inhibition, usual class: inhibitors; hit rate 3.5% among 310,000; Drosophila S2 Gal4-VP16 UAS-luciferase, luminescence, 20 h;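 further: Gal4-VP16 expression switched on by copper sulfate through the metallothionein promoter; on the % scale 0 is the no-effect control and ±100 the full control effect; nearly all actives have a fitted effect of over 50% in size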
Sfp inh – qHTS Assay for Inhibitors of Bacillus subtilis Sfp phosphopantetheinyl transferase (PPTase) | 4'-phosphopantetheinyl transferase ffp (Bacillus subtilis), Q9F4F7 | Biochemical Sfp PPTase activity, qHTS | Potency, µM, for inactives: largest response in the series, negative = inhibition, most hits filed as inhibitors | hit rate 3.5% among 310,000 | AID 1490, 2009;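 further: the enzyme is Sfp with the accession as filed and its product quenches rhodamine fluorescence; 0% = enzyme reaction without inhibitor and -100% = no enzyme wells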
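Compounds were incubated with enzyme (final 15 nM) for 15 min at room temperature before substrate addition started the reaction. Fluorescence at 525 nm excitation, 598 nm emission was recorded immediately and after 30 minutes.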
PINK1 modulator – A Quantitative High throughput Screen to Identify Chemical Modulators of PINK1 Expression; Potency, µM (series often up to 76.6 µM), for inactives: at the top dose activation (PINK1 increase), hits mostly activators; PINK1 immunofluorescence, high-content cytometry, 24 h; AID 624263, 2012; hit rate 0.2% among 410,000; active means well fitted activation curve with a large enough effect; inconclusive means small, poorly fitted or top-dose-only effect; cell line not stated here; further: % of control where 0% means no effect; nearly all actives have a fitted effect of over 65% in size
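PINK1 protein, normally rapidly degraded, was detected by immunofluorescence after 24 hour compound treatment of a stable cell line. Titration data (5 concentrations) came from laser-scanning cytometry, with CCCP-treated wells as controls.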
ClpP mod – qHTS Assay for Activators of ClpP; hit rate 1.9% among 340,000; ATP-dependent Clp protease proteolytic subunit (Bacillus subtilis (strain 168)), P80244; AID 651965, 2013; purified B. subtilis ClpP, FRET peptide cleavage, 20 min; Potency, µM (doses to about 57.5 µM), inactives show top-dose activity change, negative = active; active means well fitted falling curve with a large enough effect; inconclusive means small, poorly fitted or top-dose-only effect; inactive means no such curve, though single readings can be large or run the other way; further: the source files actives as falling curves though it sought activators and does not explain the sign; nearly all actives have a fitted effect of over 65% in size
Target sequence (P80244 whole entry, looked up): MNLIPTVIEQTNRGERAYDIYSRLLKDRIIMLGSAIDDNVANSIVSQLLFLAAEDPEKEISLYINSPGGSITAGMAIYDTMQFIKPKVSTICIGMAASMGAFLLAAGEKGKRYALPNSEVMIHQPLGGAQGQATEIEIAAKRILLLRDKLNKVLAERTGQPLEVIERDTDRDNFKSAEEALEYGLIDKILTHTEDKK
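Purified B. subtilis ClpP, 10 microg/mL final in Tris/HCl pH8 with KCl, BSA, glycerol and Tween-20, cleaved an Abz/nitrotyrosine-quenched decapeptide. Fluorescence (ex 320, em 430) was read at 0 and 20 min at room temperature. Delta was normalized to 5.8 microM ADEP and DMSO/no-enzyme controls.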
Starred values were filed as active, the others as inactive; ? = inconclusive; / = not tested or not shown; [ ] = another dose, or the depositor's remark. The list is not random: actives were taken first. Their share in the collection is about 8.1%. Unless noted, the call rests on the fitted dose curve; in most records, active means well fitted curve in the direction sought with a large enough effect; inconclusive means small, poorly fitted or top-dose-only effect, or another doubt; inactive means no such curve, though single readings can be large; an effect the other way counts as inactive or inconclusive. Potency means the concentration at half of the fitted maximal effect.

SMILES	Epigenetic derep	RORg inh	VP16 counter	Sfp inh	PINK1 modulator	ClpP mod
Cc1ccc(N2C(=O)C3C4C=CC(CNC(=S)Nc5ccc(Cl)cc5)(O4)C3C2=O)cc1 (stereo not drawn)	0.0%	7.08µM*	3.16µM*	39.8µM*	0.6%	-2.9%
CCc1ccc(Nc2n[n+](C)c(-c3ccncc3)s2)cc1	/	-29.5%	7.9%	79.4µM*	1.4%	-2.0%
CC(=O)[C@@H]1[C@@H]2C(=O)N(Cc3ccccc3)C(=O)[C@@H]2C2c3ccccc3C=CN21 (stereo partly drawn)	1.0%	-26.7%	-2.4%	-13.0%	11.2µM*	-8.5%
CC(C)c1ccc2[nH]c3c(c2c1)CCC/C3=N\NC(=O)c1ccncc1	4.9%	0.891µM*	5.01µM*	9.8%	3.7%	0.0%
CCc1nn(CC(=O)Nc2c(C)cccc2C)c(=O)c2cc3sccc3n12	0.0%	/	/	/	-1.3%	-9.6%
CCNC(=S)N/N=C(\C)c1ccc(Cl)s1	16.3%	0.708µM*	1.41µM*	10.6%	1.6%	-12.1%
COc1ccccc1-c1coc2c(CN3CCN(CCO)CC3)c(O)ccc2c1=O	/	/	/	/	0.4%	45.4%
Cc1nnc(NC(=O)c2ccc(S(=O)(=O)N(C)Cc3ccccc3)cc2)o1	0.0%	0.199µM*	0.562µM*	29.3%	0.6%	0.9%
CN1CCc2c(sc(N)c2C(=O)c2ccc(Cl)cc2)C1	/	-7.6%	?	-8.8%	1.0%	-26.3%
Cc1ccccc1OCCSc1nc2ccc(NC(=O)c3ccccc3)cc2s1	-0.8%	/	/	/	-0.6%	0.1%
NC(=S)NN=C1C2CC3CC(C2)CC1C3	?	2µM*	?	31.6µM*	-1.1%	/
COc1cccc(-c2cncnc2Nc2ccc(F)cc2)c1	/	3.2%	7.4%	79.4µM*	-0.7%	/
Oc1ccc(NCc2ccc(OCc3ccccc3)cc2)cc1	?	?	-27.5%	56.2µM*	0.9%	-5.3%
Clc1ccc(C[n+]2cc(-c3ccccc3)n3c2CCCCC3)c(Cl)c1	1.2%	?	12.6µM*	-6.4%	25.4%	1.1%
Cc1cccc(C)c1NC(=O)CN(Cc1ccc(Br)cc1)S(=O)(=O)c1ccccc1	0.9%	/	/	/	3.1%	-11.9%
COc1ccc(-n2c(CNC(=O)COc3ccc(Cl)cc3Cl)n[nH]c2=S)cc1	-1.2%	10µM*	-3.6%	0.6%	3.1%	-0.7%
Cc1ccc(C(=O)NCCc2nnc3n2CCN(C(=O)c2ccnc(Cl)c2)CC3)cc1	/	/	/	/	-0.6%	/
CCN(c1cccc(C)c1)S(=O)(=O)c1cc2c(cc1C)n(C)c(=O)c(=O)n2C	-0.2%	/	/	/	3.9%	-6.4%
Cc1ccc(/C=C/C(=O)Oc2ccc(C#N)cc2)o1	/	-0.2%	-1.0%	13.8%	/	/
CCOC(=O)N1CCN(c2ncnc3c2[nH]c2ccc(OC)cc23)CC1	0.1%	0.3%	-15.9%	3.0%	0.0%	25.1µM*
O=C1CC(c2ccccc2)Sc2ccccc2N1 (stereo not drawn)	1.9%	12.2%	-2.8%	-7.7%	/	1.0%
N/C(Cc1ccc([N+](=O)[O-])cc1)=N\OC(=O)CC1CCCCC1	0.0%	12.6µM*	12.6µM*	15.5%	1.8%	1.1%
Cc1ccc(OCC(=O)OCc2cc(=O)n3nc(C4CCCCC4)sc3n2)cc1C	2.3%	/	/	/	0.0%	-1.8%
Cc1cc(C)cc(NC(=O)Cn2nnc(-c3ccccc3F)n2)c1	0.0%	/	/	/	0.0%	0.0%
C/C(=N\Nc1ncc(Cl)cc1Cl)c1ccc2c(c1)OCO2	4.5%	7.08µM*	?	79.4µM*	5.0%	-1.2%
SMILES	Epigenetic derep	RORg inh	VP16 counter	Sfp inh	PINK1 modulator	ClpP mod
COc1cc2[nH]c3c(=O)n(CCN4CCCCC4)cnc3c2cc1OC	-0.4%	11.7%	1.4%	12.4%	-1.0%	14.1µM*
Cc1csc(SCC(=O)N2CCOc3ccc(C(O)C4CCCCC4)cc3C2)n1 (stereo not drawn)	/	/	/	/	0.7%	/
COc1cccc(-c2nc3cc(SC)ccc3cc2CN(C(=O)c2sccc2C)C2CC2)c1	/	/	/	/	0.6%	/
CN(C)CCNc1nc(-c2ccccc2)c2c(c1C#N)CC(C)(C)OC2	-3.1%	-13.8%	-12.9%	18.3%	2.2%	?
O=[N+]([O-])c1ccc(C[n+]2cc(-c3ccc(Cl)c(Cl)c3)n3c2CCCCC3)cc1	1.1%	0.251µM*	-15.2%	0.2%	1.3%	0.3%
COc1ccc(NS(=O)(=O)c2ccc(NC(=S)NC(=O)C(C)C)cc2)cc1	0.0%	-0.6%	-3.3%	9.1%	-0.7%	0.8%
Cc1ccc(C(=O)Nc2nnc(-c3ccco3)o2)cc1	-0.1%	?	?	13.1%	1.9%	-3.1%
CC(=O)OCC(=O)c1ccc2ccn(C(C)=O)c2c1	0.0%	3.5%	-6.5%	20.2%	3.4%[38.3 µM]	35.5µM*
COCC(C)N=C1NN=C(c2cccs2)C(CC(=O)O)S1 (stereo not drawn)	-1.8%	2µM*	11.2µM*	35.5µM*	-0.9%	-0.1%
COC(=O)c1scc(C#N)c1N/N=C(\C#N)S(=O)(=O)c1ccc(Cl)cc1	-1.0%	?	-28.0%	25.4%	?	/
CCOC(=O)c1ccc(-n2c(O)c(/C=N/NC(=O)C3COc4ccccc4O3)c3ccccc3c2=O)cc1 (stereo not drawn)	1.1%	2.51µM*	2.82µM*	29.1%	-1.4%	0.5%
COC(=O)c1ccc(Cl)cc1NC(=O)N(C)CCc1c(C)nn(C)c1C	-0.9%	/	/	/	-1.0%	-12.9%
N#CC1=C2SCN(c3ccccc3)CN2C(=O)CC1c1c(Cl)cccc1Cl (stereo not drawn)	5.6%	15.8µM*	?	5.01µM*	-0.3%	-4.8%
c1ccc(C2CSc3ccccc3N2)cc1 (stereo not drawn)	/	-10.7%	-2.8%	56.2µM*	1.1%	-14.2%
Cn1c(C(=O)NCCCN2CCN(c3ccccc3F)CC2)cc2c(=O)[nH]c3ccccc3c21	1.9%	15.2%	-20.6%	4.3%	9.3%	31.6µM*
O=C1CSC(c2ccncc2)N1Cc1ccco1 (stereo not drawn)	0.0%	-12.6%	4.8%	56.2µM*	2.7%[38.3 µM]	-1.2%
O=C(CCc1ccccc1)NC1CC(=O)N(c2cccc(F)c2)C1 (stereo not drawn)	8.5%	/	/	/	1.0%	0.6%
Cc1cccc(C(=O)c2c(N)sc3c2CCCC3)c1	0.0%	36.5%	-8.6%	44.7µM*	9.8%	-0.4%
